Test results from the supplement of paper PMC6897291.

Columns and labels:
[1] = tested on: U-2932; experiment: growth inhibition by drug alone (1 - RLU/untreated control) (fraction); higher = stronger inhibition; details: 177Lu-lilotomab satetraxetan 0 ug/ml
How it was run: (§1)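 Compound doses on the pre-printed Selleck Cambridge Cancer Compound library plates were 10/100 nM for RIVA cells and 10/1,000 nM for U-2932 cells, seeded at 3,000 cells/well. Before seeding, cells were washed after 18 h with or without a radiolabelled anti-CD37 antibody conjugate (~600 MBq/mg; 0.5 µg/ml RIVA, 1 µg/ml U-2932). Growth inhibition was derived from RealTime-Glo luminescence relative to untreated no-drug control wells. Readings were taken daily starting on day 3, each after 1 h at 37°C, and each well's RLU was divided by the mean of 48 such wells per plate and subtracted from 1.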

[2] = tested on: RIVA; experiment: as above; details: 177Lu-lilotomab satetraxetan 0 ug/ml
How it was run: as §1

[3] = tested on: U-2932; experiment: growth inhibition by drug plus 177Lu-lilotomab satetraxetan (1 - RLU/untreated control) (fraction); higher = stronger inhibition; details: 177Lu-lilotomab satetraxetan 1 ug/ml
How it was run: as §1

[4] = tested on: RIVA; experiment: as above; details: 177Lu-lilotomab satetraxetan 0.5 ug/ml
How it was run: as §1

Row | SMILES | growth inhibition by drug alone ([1]; 10 nM, time (day): 3) | growth inhibition by drug alone ([1]; 10 nM, time (day): 4) | growth inhibition by drug alone ([1]; 10 nM, time (day): 5) | growth inhibition by drug alone ([1]; 10 nM, time (day): 6) | growth inhibition by drug alone ([1]; 1000 nM, time (day): 3) | growth inhibition by drug alone ([1]; 1000 nM, time (day): 4) | growth inhibition by drug alone ([1]; 1000 nM, time (day): 5) | growth inhibition by drug alone ([1]; 1000 nM, time (day): 6) | growth inhibition by drug alone ([2]; 10 nM, time (day): 3) | growth inhibition by drug alone ([2]; 10 nM, time (day): 4) | growth inhibition by drug alone ([2]; 10 nM, time (day): 5) | growth inhibition by drug alone ([2]; 10 nM, time (day): 6) | growth inhibition by drug alone ([2]; 100 nM, time (day): 3) | growth inhibition by drug alone ([2]; 100 nM, time (day): 4) | growth inhibition by drug alone ([2]; 100 nM, time (day): 5) | growth inhibition by drug alone ([2]; 100 nM, time (day): 6) | growth inhibition by drug plus 177Lu-lilotomab satetraxetan ([3]; 10 nM, time (day): 3) | growth inhibition by drug plus 177Lu-lilotomab satetraxetan ([3]; 10 nM, time (day): 4) | growth inhibition by drug plus 177Lu-lilotomab satetraxetan ([3]; 10 nM, time (day): 5) | growth inhibition by drug plus 177Lu-lilotomab satetraxetan ([3]; 10 nM, time (day): 6) | growth inhibition by drug plus 177Lu-lilotomab satetraxetan ([3]; 1000 nM, time (day): 3) | growth inhibition by drug plus 177Lu-lilotomab satetraxetan ([3]; 1000 nM, time (day): 4) | growth inhibition by drug plus 177Lu-lilotomab satetraxetan ([3]; 1000 nM, time (day): 5) | growth inhibition by drug plus 177Lu-lilotomab satetraxetan ([3]; 1000 nM, time (day): 6) | growth inhibition by drug plus 177Lu-lilotomab satetraxetan ([4]; 10 nM, time (day): 3) | growth inhibition by drug plus 177Lu-lilotomab satetraxetan ([4]; 10 nM, time (day): 4) | growth inhibition by drug plus 177Lu-lilotomab satetraxetan ([4]; 10 nM, time (day): 5) | growth inhibition by drug plus 177Lu-lilotomab satetraxetan ([4]; 10 nM, time (day): 6) | growth inhibition by drug plus 177Lu-lilotomab satetraxetan ([4]; 100 nM, time (day): 3) | growth inhibition by drug plus 177Lu-lilotomab satetraxetan ([4]; 100 nM, time (day): 4) | growth inhibition by drug plus 177Lu-lilotomab satetraxetan ([4]; 100 nM, time (day): 5) | growth inhibition by drug plus 177Lu-lilotomab satetraxetan ([4]; 100 nM, time (day): 6)
1 | CC1(COc2ccc3c(c2)ncn3-c2ccc3cccc(N4CCC(N)CC4)c3n2)COC1 | 0.0766 | 0.0633 | 0.00938 | -0.0623 | 0.0371 | 0.0705 | -0.00181 | 0.0785 | 0.0318 | -0.0103 | -0.0736 | -0.123 | -0.25 | -0.202 | -0.209 | -0.254 | 0.0763 | 0.118 | 0.168 | 0.194 | 0.257 | 0.342 | 0.386 | 0.516 | 0.618 | 0.628 | 0.633 | 0.631 | 0.449 | 0.485 | 0.466 | 0.463
2 | COc1ccccc1OCC(O)CN1CCN(CC(=O)Nc2c(C)cccc2C)CC1 (stereo not drawn) [Ranolazine (Ranexa)] | 0.0363 | 0.0222 | -0.0749 | -0.119 | -0.0415 | -0.0106 | -0.0786 | -0.23 | 0.0348 | -0.0338 | -0.102 | -0.328 | -0.11 | -0.146 | -0.161 | -0.223 | -0.0197 | 0.00637 | 0.00274 | 0.118 | -0.0847 | 8.82e-05 | -0.0142 | -0.000571 | 0.412 | 0.527 | 0.544 | 0.551 | 0.294 | 0.438 | 0.446 | 0.418
3 | CNC(=O)[C@@H](NC(=O)[C@H](CC(C)C)[C@H](O)C(=O)NO)C(C)(C)C [Marimastat] | -0.0984 | -0.0992 | -0.103 | -0.269 | -0.124 | -0.117 | -0.167 | -0.336 | -0.274 | -0.343 | -0.475 | -0.556 | -0.508 | -0.486 | -0.476 | -0.599 | -0.127 | -0.0607 | 0.00218 | 0.096 | -0.0404 | -0.014 | 0.0136 | 0.157 | – | – | – | – | – | – | – | –
4 | COCC[n+]1c2c(n(Cc3cnccn3)c1C)C(=O)c1ccccc1C2=O | 0.948 | 0.947 | 0.963 | 0.974 | 0.989 | 0.989 | 0.989 | 0.989 | 0.984 | 0.981 | 0.98 | 0.981 | 0.98 | 0.979 | 0.98 | 0.979 | 0.945 | 0.95 | 0.969 | 0.977 | 0.988 | 0.988 | 0.989 | 0.991 | – | – | – | – | – | – | – | –
5 | CC(C)n1c(/C=C/C(O)CC(O)CC(=O)O)c(-c2ccc(F)cc2)c2ccccc21 (stereo not drawn) [Fluvastatin sodium (Lescol)] | 0.0449 | -0.0165 | -0.0177 | 0.0304 | -0.0194 | -0.0389 | -0.0543 | 0.0255 | -0.148 | -0.159 | -0.189 | -0.293 | -0.27 | -0.311 | -0.385 | -0.508 | -0.0533 | 0.0114 | 0.0651 | 0.148 | 0.00838 | 0.0135 | 0.0456 | 0.221 | 0.511 | 0.544 | 0.565 | 0.555 | 0.516 | 0.511 | 0.53 | 0.525
6 | NC(=O)Nc1sc(-c2ccc(F)cc2)cc1C(N)=O | 0.0734 | 0.0553 | 0.0297 | -0.262 | 0.197 | 0.229 | 0.176 | 0.239 | -0.0481 | -0.0689 | -0.274 | -0.781 | -0.446 | -0.283 | -0.285 | -0.444 | 0.0182 | 0.0728 | 0.0938 | 0.118 | 0.334 | 0.356 | 0.397 | 0.502 | – | – | – | – | – | – | – | –
7 | CC(=O)c1c(C)c2cnc(Nc3ccc(N4CCNCC4)cn3)nc2n(C2CCCC2)c1=O | 0.0532 | 0.0389 | -0.0177 | -0.186 | -0.0353 | -0.0097 | -0.082 | -0.259 | -0.0338 | -0.0722 | -0.148 | -0.339 | -0.149 | -0.13 | -0.138 | -0.285 | -0.0112 | 0.0266 | 0.0227 | 0.0699 | -0.111 | -0.00616 | -0.0131 | -0.0632 | 0.392 | 0.527 | 0.548 | 0.545 | 0.281 | 0.427 | 0.426 | 0.392
8 | COc1cc(C(=O)NC(=S)Nc2cccc(NC(=O)c3ccccc3)c2)cc(OC)c1OC | – | – | – | – | – | – | – | – | 0.0482 | 0.0356 | 0.0061 | -0.153 | 0.0949 | 0.0458 | 0.00408 | -0.0801 | 0.0383 | 0.0678 | 0.111 | 0.148 | -0.0454 | 0.0986 | 0.0849 | 0.125 | 0.491 | 0.568 | 0.58 | 0.595 | 0.562 | 0.589 | 0.588 | 0.568
9 | O=C(O)CCCc1ccccc1 [4-Phenylbutyrate] | 0.0701 | 0.0509 | 0.00363 | -0.192 | 0.0343 | 0.0446 | -0.0113 | -0.154 | -0.0798 | -0.0476 | -0.148 | -0.516 | -0.401 | -0.277 | -0.308 | -0.483 | 0.0355 | 0.105 | 0.141 | 0.163 | 0.0377 | 0.0642 | 0.124 | 0.195 | – | – | – | – | – | – | – | –
